Assay outcomes as filed in PubChem BioAssay.
GPR151 activ – activators of human GPR151 | PathHunter beta-arrestin GPR151 cells, luminescence | activation, % at 11.2 µM | Q8TDV0 | 1% of 650,000 active; in the data active = activation above about 4.9%;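 also: 0% = median of compound wells and 100% = cells with positive control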
FBW7 act – human FBW7 E3 ligase activation, primary screen. AlphaScreen FBW7–phospho-cyclin E peptide binding, activator screen. normalized activity (activation), % at 26.1 µM. 0.13% of 650,000 active. AID 1259310; in the data active = normalized activity above about 1.9%;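 also: purified mutant Fbw7 with reduced substrate affinity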
TEAD-YAP inh – TEAD-YAP interaction inhibition; HEK-TIYL cells, TEAD-Gal4/YAP UAS-luciferase luminescence; inhibition, % at 9.12 µM; 1.4% of 640,000 active; AID 1259422; in the data active = inhibition above about 32%;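 also: 0% = median of test compound wells and 100% = reference inhibitor wells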
MITF primary – inhibitors of human MITF | O75030 | AlphaScreen MITF homodimerization, bead proximity signal | inhibition, % at 2.6 µM | 0.91% of 650,000 active; in the data active = inhibition above about 50%;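 also: 0% = vehicle wells with protein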
Target sequence (O75030 whole entry, looked up): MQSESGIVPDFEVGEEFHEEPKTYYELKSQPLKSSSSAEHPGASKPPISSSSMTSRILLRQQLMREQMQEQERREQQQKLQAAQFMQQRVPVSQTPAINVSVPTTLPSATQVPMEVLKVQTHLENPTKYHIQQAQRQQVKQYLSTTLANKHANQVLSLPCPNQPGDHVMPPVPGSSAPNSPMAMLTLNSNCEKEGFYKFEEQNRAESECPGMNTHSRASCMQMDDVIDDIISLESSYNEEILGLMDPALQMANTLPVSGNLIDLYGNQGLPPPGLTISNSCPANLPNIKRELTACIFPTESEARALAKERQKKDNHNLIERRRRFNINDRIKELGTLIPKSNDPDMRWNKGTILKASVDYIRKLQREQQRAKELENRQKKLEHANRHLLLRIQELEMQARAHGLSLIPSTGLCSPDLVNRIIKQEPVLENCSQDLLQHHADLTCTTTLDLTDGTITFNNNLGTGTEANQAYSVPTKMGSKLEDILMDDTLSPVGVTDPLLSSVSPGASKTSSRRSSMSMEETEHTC
The depositor's hits bear a star. Most compounds without a hit are left out; they make up all but 3.5% or so of the library.

SMILES | GPR151 activ | FBW7 act | TEAD-YAP inh | MITF primary
CCOC(=O)c1ccc(NC(=O)CC2S/C(=N/N=C3\CSC(=O)N3)NC2=O)cc1 (centres undefined) | -1 | -2 | 6 | 25
O=c1cnnc(N/N=C/c2ccccc2O)[nH]1 | 0 | -1 | -3 | 108*
COC(=O)c1ccc(NC(=O)C(=O)NCCCN(C)C)cc1 | 1 | 0 | 6 | 9
CC(C)C(=O)Nc1cc(-c2nc3cc(C(C)C)ccc3o2)ccc1Cl | 0 | 0 | 45* | -15
Cc1cnc(Nc2ccc(-n3ccnc3)cc2)nc1N | 0 | 0 | -4 | 6
O=C1NC(=Nc2ccc(O)cc2)S/C1=C\c1cccc(O)c1 | 1 | 0 | 57* | 7
Clc1ccc(Nc2nc3nonc3nc2N2CCCCC2)cc1 | 1 | 0 | 33* | 16
O=C(Nc1cccc(C(=O)O)c1)/C(=C/c1ccc([N+](=O)[O-])cc1)NC(=O)c1ccccc1 | -2 | 0 | -1 | -3
CCCNc1ccc2ncc(-c3cc4ccccc4s3)n2n1 | 3 | 0 | -11 | -13
O=C(Nc1ccc2c(c1)Cc1ccccc1-2)c1cc(Br)ccc1Cl | 1 | 0 | 50* | 14
COC(=O)c1c(C)oc2ccc(NS(=O)(=O)c3ccc(OC)cc3)cc12 | 0 | 0 | 72* | -22
CCC(=O)Nc1ccc2oc(-c3ccccc3F)nc2c1 | -2 | 0 | 39* | 7
O=C(Nc1c(Cl)cc([N+](=O)[O-])cc1Cl)c1cc(Cl)ccc1O | 5 | 0 | 67* | 0
NC1=C/C(=N\S(=O)(=O)c2ccccc2)c2ccccc2C1=O | 0 | 0 | 96* | 10
CCCCOc1ccc(/C=c2\sc3nc(-c4cccs4)nn3c2=O)cc1 | 3 | 0 | 8 | -10
CC(C)Cc1nnc2sc(NC(=O)C(C)C)nn12 | -1 | 0 | 0 | 3
Cc1ccc([N+](=O)[O-])cc1NC(=O)c1ccccc1Cl | 1 | 0 | 3 | 5
CC(C)CCOc1ccc(C(=O)NCCCCCC(=O)O)cc1 | -1 | 0 | 38* | 2
CCOc1ccc(C2=CC(c3cc(OC)c(OC)c(OC)c3)n3nnnc3N2)cc1 (centres undefined) | 2 | 0 | 44* | 5
O=C(N/N=C\c1ccccc1[N+](=O)[O-])c1n[nH]c2c1CCCC2 | -8 | 0 | 54* | 23
C=CCOC(=O)C1=C(C)Nc2c(c(=O)n(C)c(=O)n2C)C1c1sccc1C (centres undefined) | 0 | 0 | -8 | 7
CCC(=O)NC(c1ccc(OC)c(OC)c1)c1ccc2cccnc2c1O (centres undefined) | -1 | -2 | 87* | 59*
O=C1CCCN1CCCNc1nc(Nc2cnccn2)nc2c1ncn2-c1ccsc1 | -1 | 0 | 75* | 4
Cc1cc(C(F)(F)F)nc(Sc2ccc([N+](=O)[O-])cn2)n1 | -1 | 0 | 60* | 24
COc1cc(OC)cc(C(=O)N2CCN(Cc3c[nH]c4ccccc34)CC2)c1 | -1 | 0 | 7 | 16
SMILES | GPR151 activ | FBW7 act | TEAD-YAP inh | MITF primary
COc1ccccc1OCCn1c(C)nc2ccccc21 | 0 | 0 | 8 | -9
O=C(c1ccc(I)cc1)N1CCCc2ccccc21 | 1 | 0 | 14 | -4
COCCNC(=O)/C(C#N)=C/C1=C(N2CCOCC2)C(=C\c2ccccc2)/CC1 | 2 | -1 | 9 | 9
Cc1cc(/C=N/n2cnnc2)c(C)n1-c1cccc(I)c1 | 0 | 0 | 5 | 14
CC(=O)Nc1ccc(S(=O)(=O)Nc2ccc(S(=O)(=O)N3CCc4ccccc43)cc2)cc1 | 0 | 0 | 17 | 9
COCC(=O)Nc1c(C)nc2cnc(-c3ccc(F)c(Cl)c3)cn12 | 1 | 0 | 0 | -15
Cc1cc(Nc2nc3ccccc3[nH]c2=O)n(-c2ccc([N+](=O)[O-])cc2)n1 | 0 | 0 | 59* | 2
COCCNC(=S)N=Nc1c(O)[nH]c2ccccc12 | 0 | 0 | 2 | 27
Cc1ccc(NC(=O)CSc2nc3ccccc3c(=O)n2CCCC(=O)NCCc2ccccc2)cc1 | 1 | 0 | -4 | -1
COc1cccc(/C=C2\Oc3cc(O)cc(C)c3C2=O)c1 | -10 | 0 | 98* | 14
Cc1ccc([N+](=O)[O-])cc1NC(=O)c1cc(C)c(C)o1 | 1 | 0 | -6 | -13
COc1ccc(C(=O)Nn2c(SCc3cccc(Br)c3)nc3ccccc3c2=O)cc1 | 0 | 0 | 52* | 0
COc1cc(Nc2ncc(C)c(NCc3cccc(C(F)(F)F)c3)n2)cc(OC)c1OC | 1 | 0 | 54* | -5
Cc1cc(NC(=O)c2ccccc2Cl)ccc1O | -4 | 0 | 83* | -23
CS(=O)(=O)N1N=C(c2ccc(Br)cc2)CC1c1cc2ccccc2nc1Cl (centres undefined) | 0 | 0 | 13 | 8
Nc1nc(-c2ccco2)nn1C(=O)c1ccccc1 | 0 | 2.0* | -2 | 16
Cc1ccc2c(c1)C(C)CC(C)(C)N2C(=O)CSc1ncccn1 (centres undefined) | -1 | 0 | -21 | 18
O=C(N/N=C/c1ccc([N+](=O)[O-])cc1)C(=O)N/N=C/c1ccc([N+](=O)[O-])cc1 | 4 | 0 | 4 | -14
COc1cc(/C=C2/C(=O)NN(c3cccc(C)c3)C2=O)cc([N+](=O)[O-])c1O | -1 | 0 | 3 | 3
Cn1nnnc1Sc1nc(CN2CCOCC2)nc2scc(-c3cccs3)c12 | -1 | 0 | 61* | -1
Nc1c(C(=O)c2ccc(F)cc2)sc2nc(-c3ccccc3)cc(-c3ccccc3)c12 | 1 | 0 | 3 | -4
COC(=O)c1cc(S(=O)(=O)NCCc2ccccc2)c[nH]1 | 1 | 1 | 10 | 14
OCc1ccc(-c2cnc3ccc(NCc4ccc(F)cc4)nn23)cc1 | -1 | 0 | 25 | 7
O=C(/C=C/c1ccc2c(c1)OCCCO2)c1cc([N+](=O)[O-])ccc1O | -4 | 0 | 79* | 15
Cc1nn(C)c(C)c1-c1cccc(C(=O)Nc2ccc(N3CCOCC3)cc2)n1 | 0 | 0 | 45* | -7
SMILES | GPR151 activ | FBW7 act | TEAD-YAP inh | MITF primary
NC(=O)c1ccccc1Nc1nccc(-c2ccccc2)n1 | -2 | 0 | 40* | 12
Cc1sc2nc3n(c(=O)c2c1-c1cccs1)CCCCC3 | 1 | 0 | 10 | 8
OCc1ccccc1-c1cnn2c(N3CCOCC3)ccnc12 | -4 | 0 | 94* | 12
CC(=O)c1cccc(-c2cnn3c(N4CCN(c5ccccn5)CC4)ccnc23)c1 | -1 | 1.9* | 3 | 6
COc1cc(-c2noc(-c3ccc(Cl)cc3)n2)cc(OC)c1OC | 1 | 0 | 6 | -5
CCN(CC(=O)O)S(=O)(=O)c1cc(Cl)ccc1Cl | 0 | 0 | 2 | 14
O=[N+]([O-])c1ccc(Sc2nc3ccccc3s2)cc1 | -1 | 0 | 2 | 7
CCCOc1ccc(C(=O)NC(=S)Nc2ccccn2)cc1 | -3 | 0 | 51* | -12
